In PubChem BioAssay AID2685 (National Center for Advancing Translational Sciences (NCATS), 2010):
In all, about 320,000 compounds went through this assay and about 2,100 (0.66%) were called active. Roughly 53% stayed inconclusive and do not appear here. Calls follow the shape of the dose curve; as a rule, active = well fitted inhibition curve with a large enough effect in the signal ratio, with a control signal flat (not every such curve was filed as active); inconclusive = small, poorly fitted or top-dose-only effect, or effect the other way, or a change in a side signal; inactive = flat fitted curve, though single readings scatter; the % refers to the signal ratio. Many of the other results were omitted from the sample, so actives are more common in it than they were.

Experiment: qHTS Assay for Lipid Storage Modulators in Drosophila S3 Cells;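 as to cell number change: cells counted by Cell Tracker Red CMTPX staining in the red channel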; as to lipid storage change, negative = inhibition: % is scaled to controls: 0 for no effect and ±100 for the full control effect
Details: BODIPY lipid droplet fluorescence, 18-24 h, cells fed with added oleic acid; cell number change: measured here: cell count max response; series mostly up to 46.1 µM; lipid storage change, negative = inhibition: at the top concentration
Method in brief: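 Laser-scanning cytometry quantifies lipid droplet accumulation (500–530 nm total intensity; droplet/cell object ratio) in oleic acid-fed (400 uM added) Drosophila S3 cells treated with a concentration series. 20 uM Triacsin C defined 100% inhibition.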
Potency is read from the fitted curve at half-maximal effect.

**Q.** For `Cc1[nH]n(-c2ccccc2)c(=O)c1N=Nc1ccc(Cl)cc1`, which Potency is on record?
**A.** 9.2 µM (active)

**Q.** And the cell number change?
**A.** -10.2%

**Q.** With `Cc1ccc(NC(=O)c2cccs2)cc1NC(=O)c1cccc(F)c1` as the compound, how does the “lipid storage change, negative = inhibition” value read?
**A.** 16.8% (inactive)

**Q.** And the cell number change?
**A.** 9.07%

**Q.** What does the source list for `O=C1/C(=C\c2cccnc2)CCc2ccccc21`?
**A.** lipid storage change, negative = inhibition: 5.43% (inactive); cell number change: -16.3%

**Q.** For `CSCCC(=O)NC1CC(C)(C)Cc2c1cnn2-c1ccccc1C` (stereo unspecified), which “lipid storage change, negative = inhibition” value is on record?
**A.** 11.4% (inactive)

**Q.** What about the cell number change of the same compound?
**A.** 13.5%

**Q.** Which “lipid storage change, negative = inhibition” value does the source give for `COc1cc(/C=C/C(=O)c2ccc(NS(=O)(=O)c3ccc(C)cc3)cc2)cc(OC)c1O` here?
**A.** -10.6% (inactive)

**Q.** What about the cell number change of the same compound?
**A.** -14.2%

**Q.** Which results are given for `CCCCCCn1c(=O)c(C(=O)N/N=C/c2cccc(F)c2)c(O)c2ccccc21`?
**A.** lipid storage change, negative = inhibition: -4% (inactive); cell number change: 5.21%

**Q.** What does the source list for `CC12CN3CCN(CC(C3)C1(O)CN1CCCCC1)C2` (stereo unspecified)?
**A.** lipid storage change, negative = inhibition: -5.91% (inactive); cell number change: -4.02%

**Q.** Which results are given for `Cc1ccccc1NC(=O)C(=O)Nc1ccccc1C`?
**A.** lipid storage change, negative = inhibition: 7.41% (inactive); cell number change: 0.926%

**Q.** Which “outcome” value does the source give for `O=C(COc1ccc([N+](=O)[O-])cc1)Nc1cc(C(=O)O)cc(C(=O)O)c1` here?
**A.** inactive

**Q.** What about the cell number change of the same compound?
**A.** 11.2%

**Q.** For `COc1ccc(CCNC(=O)c2ccco2)cc1OC`, which “lipid storage change, negative = inhibition” value is on record?
**A.** 5.81% (inactive)

**Q.** And the cell number change?
**A.** 10.7%

**Q.** With `Cc1c2ccccc2nc2c(F)c(NC(C)C)c(F)c(F)c12` as the compound, how does the Potency read?
**A.** 20.6 µM (active)

**Q.** What about the cell number change of the same compound?
**A.** -3.77%

**Q.** Which Potency does the source give for `S=C1NCCOCCOCCOCCOCCN1` here?
**A.** 13 µM (active)

**Q.** And the cell number change?
**A.** 20.5%

**Q.** Which “lipid storage change, negative = inhibition” value does the source give for `CCN(CC)S(=O)(=O)c1c(OC)cc(C)c(Cl)c1C` here?
**A.** -25% (inactive)

**Q.** What about the cell number change of the same compound?
**A.** 8.74%

**Q.** Which results are given for `CCOC(=O)N1CCC(NC(=O)c2ccc(CS(=O)(=O)c3ccccc3C)o2)CC1`?
**A.** lipid storage change, negative = inhibition: -11.9% (inactive); cell number change: -13.7%

**Q.** With `O=C(Cc1ncc(C(F)(F)F)cc1Cl)NNc1cccc(F)n1` as the compound, how does the “outcome” value read?
**A.** inactive

**Q.** And the cell number change?
**A.** 2.59%

**Q.** Which results are given for `O=C(C1CSC2(c3ccc(F)cc3)CCC(=O)N12)N1CCCCCC1` (stereo unspecified)?
**A.** Potency: 18.4 µM (active); cell number change: -5.6%

**Q.** Which “lipid storage change, negative = inhibition” value does the source give for `Cc1cnc(NC(=O)CCNC(=O)c2ccccc2Cl)s1` here?
**A.** -19.1% (inactive)

**Q.** Which “lipid storage change, negative = inhibition” value does the source give for `Cc1noc(C(=O)NCc2cccnc2)c1Cl` here?
**A.** 1.19% (inactive)

**Q.** And the cell number change?
**A.** 3.97%

**Q.** For `CCOC(=O)Nc1ccc2c(CN3CCN(S(=O)(=O)c4ccccc4)CC3)cc(=O)oc2c1`, which “lipid storage change, negative = inhibition” value is on record?
**A.** 4.48% (inactive)

**Q.** What about the cell number change of the same compound?
**A.** 3.64%

**Q.** Which results are given for `O=C(NCC1CCCN(C(=O)Cc2ccccc2Cl)C1)c1ccc(F)cc1` (stereo unspecified)?
**A.** outcome: inactive; cell number change: 17.2%

**Q.** For `CC(C)(C)NC(=O)COC(=O)c1ccccc1Oc1ccccc1`, which “lipid storage change, negative = inhibition” value is on record?
**A.** 8.37% (inactive)

**Q.** What does the source list for `CC(=O)c1ccccc1NC(=O)COC(=O)c1c(C)nn(-c2ccccc2)c1C`?
**A.** lipid storage change, negative = inhibition: 0.367% (inactive); cell number change: -19.3%

**Q.** With `Cc1cc(C(=O)OCC(=O)Nc2cccc(S(=O)(=O)N(C)C)c2)c2ccccc2n1` as the compound, how does the “lipid storage change, negative = inhibition” value read?
**A.** -9.59% (inactive)

**Q.** What about the cell number change of the same compound?
**A.** -13.9%

**Q.** Which results are given for `Cc1nnnn1/C(=C\c1ccccc1)C(=O)OCC(=O)Nc1cccc(S(=O)(=O)N(C)C)c1`?
**A.** Potency: 3.66 µM (active); cell number change: -25%

**Q.** Which Potency does the source give for `CN(C)S(=O)(=O)c1cccc(NC(=O)COC(=O)C2(c3ccccc3F)CCCC2)c1` here?
**A.** 8.2 µM (active)

**Q.** And the cell number change?
**A.** -25.4%

**Q.** With `CN(C)S(=O)(=O)c1cccc(NC(=O)CSc2nnnn2-c2ccccc2)c1` as the compound, how does the “lipid storage change, negative = inhibition” value read?
**A.** -9.83% (inactive)

**Q.** What about the cell number change of the same compound?
**A.** -3.51%

**Q.** Which results are given for `Cc1nnnn1/C(=C\c1ccccc1)C(=O)OCC(=O)NC(C)(C)C`?
**A.** Potency: 4.11 µM (active); cell number change: -11.4%

**Q.** For `NS(=O)(=O)c1cccc(NC(=O)COC(=O)C2(c3cccc(F)c3)CCCC2)c1`, which “lipid storage change, negative = inhibition” value is on record?
**A.** 14.4% (inactive)

**Q.** What about the cell number change of the same compound?
**A.** -1.45%

**Q.** With `CC(=O)c1ccccc1NC(=O)COC(=O)/C(=C/c1ccccc1)n1nnnc1C` as the compound, how does the Potency read?
**A.** 7.31 µM (active)

**Q.** And the cell number change?
**A.** -27.9%

**Q.** For `CN(C)S(=O)(=O)c1cccc(NC(=O)COC(=O)CNC(=O)c2ccccc2F)c1`, which “outcome” value is on record?
**A.** inactive

**Q.** What does the source list for `CC(=O)c1ccccc1NC(=O)COC(=O)c1ccccc1NC(=O)c1ccccc1`?
**A.** lipid storage change, negative = inhibition: -2.12% (inactive); cell number change: -15%

**Q.** Which “lipid storage change, negative = inhibition” value does the source give for `CC(C)(C)NC(=O)COC(=O)C1c2ccccc2Oc2ccccc21` here?
**A.** 22.1% (inactive)

**Q.** What about the cell number change of the same compound?
**A.** -10.4%

**Q.** Which results are given for `COc1ccc(C2N(c3ccc4c(c3)OCCO4)C(=O)C2(F)F)cc1OC` (stereo unspecified)?
**A.** lipid storage change, negative = inhibition: -8.57% (inactive); cell number change: -17.8%

**Q.** Which “lipid storage change, negative = inhibition” value does the source give for `Cc1c(Cl)cccc1NC(=O)NCc1ccc(F)cc1` here?
**A.** -7.7% (inactive)

**Q.** And the cell number change?
**A.** 3.73%

**Q.** With `COc1cccc(-c2noc(C3CCCN(C(=O)c4cccc(F)c4)C3)n2)c1` (stereo unspecified) as the compound, how does the “outcome” value read?
**A.** inactive

**Q.** What about the cell number change of the same compound?
**A.** -8.07%

**Q.** With `CCOc1ccc(N(CC(=O)Nc2ccc(C)c(C)c2)S(=O)(=O)c2c(C)[nH]c(=O)[nH]c2=O)cc1` as the compound, how does the “lipid storage change, negative = inhibition” value read?
**A.** 17.7% (inactive)

**Q.** What about the cell number change of the same compound?
**A.** 10.2%

**Q.** For `CCC(C)NC(=O)C(=O)NCc1ccncc1` (stereo unspecified), which “lipid storage change, negative = inhibition” value is on record?
**A.** 0.0372% (inactive)

**Q.** What about the cell number change of the same compound?
**A.** -9.14%

**Q.** With `CCc1ccc2oc(C(=O)N3CCN(C)CC3)cc(=O)c2c1` as the compound, how does the “lipid storage change, negative = inhibition” value read?
**A.** 5.21% (inactive)

**Q.** And the cell number change?
**A.** 14.4%

**Q.** With `O=C1/C(=C/c2cccnc2)Cc2ccc(Cl)cc21` as the compound, how does the “lipid storage change, negative = inhibition” value read?
**A.** 23.8% (inactive)

**Q.** And the cell number change?
**A.** 24.8%

**Q.** For `CC1C/C(=C\c2cccnc2)C(=O)/C(=C/c2cccnc2)C1` (stereo unspecified), which Potency is on record?
**A.** 5.17 µM (active)

**Q.** What about the cell number change of the same compound?
**A.** -29%

**Q.** Which results are given for `CC(C)/C=C1\CC/C(=C\c2cccnc2)C1=O`?
**A.** lipid storage change, negative = inhibition: 0.736% (inactive); cell number change: -13.9%

**Q.** With `O=C1/C(=C/c2cccnc2)CC/C1=C\c1cccnc1` as the compound, how does the “lipid storage change, negative = inhibition” value read?
**A.** 6.31% (inactive)

**Q.** What about the cell number change of the same compound?
**A.** -4.02%

**Q.** With `O=C1/C(=C/c2cccnc2)CCC/C1=C\c1cccnc1` as the compound, how does the Potency read?
**A.** 14.6 µM (active)

**Q.** And the cell number change?
**A.** -13.8%

**Q.** Which “lipid storage change, negative = inhibition” value does the source give for `CC1C/C(=C/c2cccs2)C(=O)/C(=C/c2cccs2)C1` (stereo unspecified) here?
**A.** 0.0093% (inactive)

**Q.** What about the cell number change of the same compound?
**A.** -17.9%

**Q.** With `CN(C)c1cccc(C(=O)NNC(=O)NC2CCCCC2)c1` as the compound, how does the “lipid storage change, negative = inhibition” value read?
**A.** 0.926% (inactive)

**Q.** And the cell number change?
**A.** -5.42%

**Q.** What does the source list for `Cc1cccc2cc(CN(CC3CCCO3)S(=O)(=O)c3ccccc3)c3nnnn3c12` (stereo unspecified)?
**A.** outcome: inactive; cell number change: 3.31%

**Q.** For `CC(CC(=O)Nc1cccc(F)c1)S(=O)(=O)c1ccc2c(c1)NC(=O)CO2` (stereo unspecified), which “outcome” value is on record?
**A.** inactive

**Q.** And the cell number change?
**A.** 6.92%
